The record followed here is PubChem BioAssay.

Assay [1] in a line: resazurin metabolic signal in HepG2 cells – cell-based, resazurin fluorescence, 24 h, PK04 Diversity Set, profiling panel (AID 1172). Note: test concentration not given here. The conditions noted are these: HepG2 viability, higher = more signal.
The nature of assay [2]: budding yeast growth changes without added modifier – OD600, strain BY4716, 24 h, basal condition, primary screen (AID 1173). The conditions noted are these: S. cerevisiae BY4716 growth, OD600, 24 h; higher = more signal, called active from +8 up or from −8 down.
Assay [3] can be described thus: viability profiling in MM1S myeloma cells – cell-based, resazurin fluorescence, basal, 24 h, PK04 Diversity Set, profiling panel (AID 1174).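 Note: MM1S multiple myeloma cell line; test concentration not given here.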 To be noted: higher = more signal, called active from +8 up or from −8 down. Background: The colour change of resazurin is a common sign of viable cells or microbes.
Assay [4] addresses Dihydroorotate dehydrogenase (quinone), mitochondrial (Plasmodium falciparum (isolate 3D7)) (UniProt Q08210). The assay can be described thus: inhibition of P. falciparum DHODH – biochemical, C-terminal His tag, absorbance 600 nm, primary screen (AID 1175).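 Note: recombinant parasite enzyme with a five histidine tag at its C terminus; test concentration not given here.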 The conditions noted are these: PfDHODH enzyme, DCIP absorbance 600 nm; higher = more signal, called active from +8 up or from −8 down.

Assay [5] can be described thus: inhibition of PAO1 biofilm formation – strain PAO1, LB-PBS medium, absorbance 600 nm, primary screen (AID 1176). Note: test concentration not given here. To be noted: P. aeruginosa PAO1 growth/biofilm, A600, 12 h; higher = more signal.
Assay [6] can be described thus: growth modulation of vineyard yeast isolate – strain RM11-1a, OD600, basal, 24 h, primary screen (AID 1177).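 Note: cultures grown under basal conditions with no added stressor; test concentration not given here.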 The conditions noted are these: S. cerevisiae RM11-1a growth, OD600, 24 h; higher = more signal, called active from +8 up or from −8 down.
The nature of assay [7]: growth of efflux-deficient E. coli DRC39 – strain DRC39, OD650, 24 h, E. coli filamentation inducers, primary screen (AID 1178).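 Note: growth measured as culture turbidity by optical density at 650 nm; test concentration not given here.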 The conditions noted are these: E. coli DRC39 acrAB, higher = more signal, called active from +8 up or from −8 down.
A short description of assay [8]: growth of efflux-deficient E. coli DRC39 – strain DRC39, OD650, 48 h, E. coli filamentation inducers, primary screen (AID 1179).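 Note: screen aims at cell division blockers that make cells filament.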 The conditions noted are these: E. coli DRC39 delta-acrAB growth, higher = more signal, called active from +8 up or from −8 down.
Assay [9] is described as follows: viability profiling in RPMI8226 myeloma cells – cell-based, resazurin fluorescence, basal, 24 h, PK04 Diversity Set, profiling panel (AID 1180).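 Note: RPMI8826 multiple myeloma cell line at 5000 cells per well; test concentration not given here.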 To be noted: higher = more signal.
The target in assay [10] is E3 ubiquitin-protein ligase XIAP (Homo sapiens) (UniProt P98170). Put plainly: small molecules binding XIAP protein – biophysical, small-molecule microarray, fluorescence 635 nm, primary screen (AID 1181).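 Note: score merges 667 nm emission and signal to noise over triplicate slides.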 The conditions noted are these: higher = more signal.

Active and inactive are the calls of the source. Unless noted, the rule behind the calls is not given here.

Dihydroorotate dehydrogenase (quinone), mitochondrial (Plasmodium falciparum (isolate 3D7)), sequence (Q08210 whole entry, looked up): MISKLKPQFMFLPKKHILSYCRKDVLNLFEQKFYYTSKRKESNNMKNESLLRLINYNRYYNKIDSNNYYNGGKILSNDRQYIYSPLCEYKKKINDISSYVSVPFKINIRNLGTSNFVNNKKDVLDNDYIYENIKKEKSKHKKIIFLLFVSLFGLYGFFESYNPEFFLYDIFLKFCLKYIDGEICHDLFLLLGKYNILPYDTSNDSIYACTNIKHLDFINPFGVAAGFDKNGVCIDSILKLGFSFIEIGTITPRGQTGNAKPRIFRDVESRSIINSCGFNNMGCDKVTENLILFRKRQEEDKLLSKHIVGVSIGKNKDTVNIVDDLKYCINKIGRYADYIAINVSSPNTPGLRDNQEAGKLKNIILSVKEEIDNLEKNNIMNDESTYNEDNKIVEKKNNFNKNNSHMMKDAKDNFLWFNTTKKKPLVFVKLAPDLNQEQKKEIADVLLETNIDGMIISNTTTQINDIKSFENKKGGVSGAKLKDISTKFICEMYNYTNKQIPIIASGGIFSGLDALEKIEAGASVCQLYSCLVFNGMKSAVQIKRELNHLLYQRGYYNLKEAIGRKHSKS
E3 ubiquitin-protein ligase XIAP (Homo sapiens), sequence (P98170 whole entry, looked up): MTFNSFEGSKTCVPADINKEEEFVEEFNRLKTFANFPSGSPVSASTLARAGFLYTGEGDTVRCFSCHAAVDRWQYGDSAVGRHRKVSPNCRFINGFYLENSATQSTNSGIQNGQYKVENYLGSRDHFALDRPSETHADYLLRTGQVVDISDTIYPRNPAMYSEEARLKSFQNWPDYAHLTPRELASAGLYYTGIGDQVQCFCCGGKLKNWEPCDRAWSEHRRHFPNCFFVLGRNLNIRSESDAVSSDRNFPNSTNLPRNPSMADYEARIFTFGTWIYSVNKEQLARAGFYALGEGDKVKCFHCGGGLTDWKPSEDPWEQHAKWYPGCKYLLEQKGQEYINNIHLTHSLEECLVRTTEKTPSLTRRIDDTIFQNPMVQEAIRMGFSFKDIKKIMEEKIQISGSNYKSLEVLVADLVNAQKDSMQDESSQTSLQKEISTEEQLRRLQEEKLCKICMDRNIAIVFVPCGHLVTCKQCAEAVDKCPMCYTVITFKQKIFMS

With `C=C(/C(=C/C[C@H](OC(C)=O)c1ccc(CO)o1)c1cc(C(=O)OC)ccc1OC)C(C)C`, the z-score is -0.783 in [1]; 0.18 (inactive) in assay [2]; -1.14 (inactive) in [3]; -0.0342 (inactive) in [5]; 0.447 (inactive) in assay [6]; -1.42 (inactive) in assay [7]. For the same compound, the z-score was -0.94 (inactive) in assay [8] and -1.34 in [9]. Also, the results for the composite z-score in [4] and in assay [10] were -3.65 (inactive) and -0.0807, respectively.

`[N-]=[N+]=NCc1ccccc1C[C@]1(C(N)=O)COC(c2ccc(OCCCO)cc2)=N1`: the z-score in assay [1] is 0.252; in assay [2] it was -1.66 (inactive); in assay [3], 0.424 (inactive); in assay [5], 0.466 (inactive); in assay [6], -1.37 (inactive); in assay [7], 1.23 (inactive). Also, the z-score in assay [8] is 1.87 (inactive); in [9], 0.399. Besides, the composite z-score in assay [4] was -0.0854 (inactive); in assay [10] it was 0.144.

For the compound `C=C[C@@H](COC(=O)OC(C)(C)C)N(Cc1ccc(OC)cc1)S(=O)(=O)c1ccc(Br)cc1`, the z-score in assay [1] is 0.163; in assay [2] it was 0.119 (inactive); in [3], 0.67 (inactive); in [5], -0.177 (inactive); in [6], 0.378 (inactive); in [7], -0.807 (inactive). The z-score in assay [8] is -0.667 (inactive); in assay [9], -0.918. In addition, the composite z-score is -0.316 (inactive) in assay [4] and 0.1 in assay [10].

`CCCC[C@@H]1C[C@H]1[C@@H](NC(=O)c1ccccc1)c1ccc(C(=O)OC)cc1`: the z-score was -0.186 in [1]; -1.61 (inactive) in [2]; -0.892 (inactive) in [3]; 0.771 (inactive) in [5]; -0.75 (inactive) in assay [6]; -0.986 (inactive) in [7]. Further, the z-score was -0.885 (inactive) in [8] and 0.0845 in assay [9]. In addition, the results for the composite z-score in [4] and in assay [10] were -0.265 (inactive) and -0.0143, respectively.

Take `O=C1c2ccccc2[C@](Cc2ccccc2I)(C(=O)NCCN2CCOCC2)[C@H](c2ccc(CO)cc2)N1C1CCCCC1`: the z-score in assay [1] is -0.16; in assay [2], -1.21 (inactive); in assay [3], -0.526 (inactive); in [5], 0.531 (inactive); in [6], 0.358 (inactive); in [7], 0.29 (inactive). Also, the z-score in [8] is 0.205 (inactive); in assay [9] it was -0.954. The figures for the composite z-score in [4] and in assay [10] were -0.119 (inactive) and 0.0623, respectively.

For the compound `COCCOC(=O)N1C(=O)[C@@]2(c3ccccc31)[C@H](c1ccccc1OCCO)N1[C@H](c3ccccc3)[C@H](c3ccccc3)OC(=O)[C@H]1[C@@H]2C(=O)N1CCN(c2ncccn2)CC1`, the z-score was -0.0332 in assay [1]; 2.64 (inactive) in assay [2]; -1.39 (inactive) in assay [3]; 3.61 (inactive) in assay [5]; 3.08 (inactive) in [6]; -0.233 (inactive) in assay [7]. The z-score in assay [8] is 0.176 (inactive); in [9], -0.862. In addition, the composite z-score was -0.539 (inactive) in [4] and -0.16 in assay [10].

Take `CCCCN1CC=CC23O[C@@H]4C=CCCOC(=O)C4[C@H]2C(=O)N(CCCCCCO)[C@@H]3C1=O` (stereo not given in full): the z-score is 0.0635 in [1]; 0.254 (inactive) in assay [2]; -0.846 (inactive) in [3]; -0.14 (inactive) in assay [5]; 0.308 (inactive) in assay [6]; 0.013 (inactive) in assay [7]. For the same compound, the values for the z-score in assay [8] and in [9] were 0.383 (inactive) and -0.461, respectively. Besides, the values for the composite z-score in assay [4] and in assay [10] were -1.01 (inactive) and -0.141, respectively.

Consider `CCN(CC)c1ccc(N2CC=CC34O[C@@H]5C=CCCOC(=O)C5[C@H]3C(=O)N(CCCCCCO)[C@@H]4C2=O)cc1` (stereo not given in full), for which the z-score in assay [1] was 0.846; in assay [2] it was -1.04 (inactive); in assay [3], 1.55 (inactive); in [5] it was 0.786 (inactive); in assay [6], -1.31 (inactive); in [7], 1.07 (inactive). Besides, the z-score in [8] is 0.534 (inactive); in [9], 1.04. The composite z-score in assay [4] was -0.324 (inactive); in assay [10] it was 0.127.

In the case of `COc1ccc(C(=O)Nc2ccc(CN3C(=O)[C@]4(O[C@H](CCO)[C@@H]([Si](C)(C)c5ccc(OC)cc5)[C@@H]4C)c4ccccc43)cc2)cc1`, the z-score in assay [1] was -5.44; in assay [2], -3.84 (inactive); in [3], -9.1 (active); in [5] it was 2.16 (inactive); in assay [6] it was 4.35 (inactive); in assay [7], 0.65 (inactive). The z-score in assay [8] is -0.416 (inactive); in [9], -6.25. For the same compound, the composite z-score in [4] is 0.132 (inactive); in assay [10], 0.0623.

In the case of `COc1ccc([Si](C)(C)[C@H]2[C@H](CCO)O[C@@]3(C(=O)N(Cc4ccc(N(C=O)c5ccccc5)cc4)c4ccccc43)[C@@H]2C)cc1`, the z-score in assay [1] was -1.57; in assay [2], 1.83 (inactive); in assay [3], -3.71 (inactive); in assay [5] it was 2.06 (inactive); in [6] it was 4.71 (inactive); in assay [7], 0.216 (inactive). In addition, the figures for the z-score in assay [8] and in [9] were -0.495 (inactive) and -2.77, respectively. Moreover, the values for the composite z-score in assay [4] and in [10] were 0.041 (inactive) and -0.163, respectively.

Regarding `O=C1C2C=CC(C(O)Cc3ccccc3)N(n3cnnc3)C2C(=O)N1Cc1ccccc1` (stereo not given), the z-score in assay [1] was -0.957; in assay [2], 0.341 (inactive); in [3], -1.04 (inactive); in assay [5], -0.253 (inactive); in [6] it was 0.656 (inactive); in [7], -1.08 (inactive). In addition, the z-score in assay [8] was -1.13 (inactive); in assay [9], -1.05. Further, the composite z-score in [4] was 0.293 (inactive); in [10], 0.0328.
